In PubChem BioAssay (EPA / NIEHS):
The source made the active and inactive calls. How the source made its calls: active means hit-call score of the fitted dose curve at least 0.9, where 1 is the maximum; inactive means score below 0.9.

How the values were obtained:
[1] = read-out: Fatty acid synthase (Homo sapiens) (UniProt P49327); test: LTEA_HepaRG_FASN: Life Technologies and Expression Analysis (LTEA) Assay for Fatty Acid Synthase (FASN) using HepaRG (AID 2283448); details: mRNA level, 48 h; actives raise or lower the signal;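 on AC50: differentiated human HepaRG liver cells in serum-free induction medium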
Outline: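 Differentiated HepaRG cells in serum-free induction medium exposed 48 h in duplicate to eight half-log concentrations, top 100 uM, 0.5% DMSO. FASN mRNA by qRT-PCR normalised to ACTB, GAPDH, POLR2A; bidirectional fit versus DMSO.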

[2] = read-out: Cyclin D2 (CCND2), CCND2 (gene 894); test: LTEA_HepaRG_CCND2: Life Technologies and Expression Analysis (LTEA) Assay for Cyclin D2 (CCND2) using HepaRG (AID 2283449); details: mRNA level, 48 h; actives raise or lower the signal
Outline: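 Read-out is CCND2 mRNA level measured by qRT-PCR in human HepaRG liver cells and normalised to three housekeeping genes. Chemicals were applied for 48 h at up to 100 uM, with gain or loss fitted relative to 0.5% DMSO.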

[3] = read-out: Cyclin Dependent Kinase Inhibitor 1A (CDKN1A), CDKN1A (gene 1026); test: LTEA_HepaRG_CDKN1A: Life Technologies and Expression Analysis (LTEA) Assay for Cyclin Dependent Kinase Inhibitor 1A (CDKN1A) using HepaRG (AID 2283450); details: mRNA level, 48 h; actives raise or lower the signal
Outline: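 Expression quantified by Fluidigm qRT-PCR with ACTB, GAPDH and POLR2A normalization, fitted bidirectionally against 0.5% DMSO. Cells: HepaRG, plated 48 h then treated 48 h in serum-free induction medium, top concentration 100 uM with half-log dilutions.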

[4] = read-out: Cyclin D1 (CCND1), CCND1 (gene 595); test: LTEA_HepaRG_CCND1: Life Technologies and Expression Analysis (LTEA) Assay for Cyclin D1 (CCND1) using HepaRG (AID 2283451); details: mRNA level, 48 h; actives raise or lower the signal
Outline: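 Expression of CCND1 was quantified by qRT-PCR on Fluidigm arrays using ACTB, GAPDH and POLR2A as reference genes. HepaRG cultures, plated 48 h beforehand, were dosed for 48 h at up to 100 uM (half-log, 8 points) in 0.5% DMSO.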

[5] = read-out: flavin-containing dimethylaniline monooxygenases 3 (FMO3), FMO3 (gene 2328); test: LTEA_HepaRG_FMO3: Life Technologies and Expression Analysis (LTEA) Assay for flavin-containing dimethylaniline monooxygenases 3 (FMO3) using HepaRG (AID 2283453); details: mRNA level, 48 h; actives raise or lower the signal;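 on AC50: differentiated human HepaRG liver cells in serum-free induction medium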
Outline: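 Differentiated HepaRG cells in serum-free induction medium, exposed 48 h in duplicate to 8 half-log concentrations up to 100 uM in 0.5% DMSO. FMO3 mRNA by qRT-PCR, normalized to ACTB, GAPDH, POLR2A; bidirectional fit vs DMSO.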

[6] = read-out: Cytochrome P450 (CYP1A1), CYP1A1 (gene 1543); test: LTEA_HepaRG_CYP1A1: Life Technologies and Expression Analysis (LTEA) Assay for Cytochrome P450 (CYP1A1) using HepaRG (AID 2283454); details: mRNA level, 48 h; actives raise or lower the signal
Outline: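 CYP1A1 transcript levels measured by Fluidigm qRT-PCR against three housekeeping genes, 48 h after chemical dosing of human HepaRG cells (highest concentration 100 uM, half-log steps, 0.5% DMSO vehicle). Gain or loss of signal fitted relative to DMSO.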

[7] = read-out: CFLAR gene, CFLAR (gene 8837); test: LTEA_HepaRG_CFLAR: Life Technologies and Expression Analysis (LTEA) Assay for CFLAR gene using HepaRG (AID 2283455); details: mRNA level, 48 h; actives raise or lower the signal
Outline: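 HepaRG, 48 h exposure, 8-pt conc-response (100 uM top, half-log), 0.5% DMSO vehicle, duplicates. CFLAR expression by qRT-PCR; ACTB/GAPDH/POLR2A normalization; gain or loss fit vs DMSO baseline.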

[8] = read-out: Forkhead box O1 (FOXO1), FOXO1 (gene 2308); test: LTEA_HepaRG_FOXO1: Life Technologies and Expression Analysis (LTEA) Assay for Forkhead box O1 (FOXO1) using HepaRG (AID 2283456); details: mRNA level, 48 h; actives raise or lower the signal
Outline: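 Readout is FOXO1 transcript level by multiplexed qRT-PCR against three housekeeping genes, curve-fitted in both directions relative to 0.5% DMSO vehicle. Human HepaRG cultures received chemicals for 48 h, up to 100 uM in half-log steps.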

[9] = read-out: growth arrest and DNA damage 45 (GADD45A), GADD45A (gene 1647); test: LTEA_HepaRG_GADD45A: Life Technologies and Expression Analysis (LTEA) Assay for growth arrest and DNA damage 45 (GADD45A) using HepaRG (AID 2283458); details: mRNA level, 48 h; actives raise or lower the signal
Outline: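 Differentiated HepaRG cells exposed 48 h in serum-free induction medium to 8 concentrations, top 100 uM in half-log steps, 0.5% DMSO. GADD45A mRNA quantified by qRT-PCR, normalized to ACTB, GAPDH and POLR2A; bidirectional fit versus DMSO.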

[10] = read-out: Forkhead box O3 (FOXO3), FOXO3 (gene 2309); test: LTEA_HepaRG_FOXO3: Life Technologies and Expression Analysis (LTEA) Assay for Forkhead box O3 (FOXO3) using HepaRG (AID 2283459); details: mRNA level, 48 h; actives raise or lower the signal
Outline: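 HepaRG, 48 h post-dose; 8 conc., half-log from 100 uM, 0.5% DMSO, duplicates; serum-free induction medium. Readout: FOXO3 mRNA, TaqMan qRT-PCR, housekeeping-normalized. Bidirectional curve fit vs DMSO baseline.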

[11] = read-out: ABC Transporter (ABCB1), ABCB1 (gene 5243); test: LTEA_HepaRG_ABCB1: Life Technologies and Expression Analysis (LTEA) Assay for ABC Transporter (ABCB1) using HepaRG (AID 2283460); details: mRNA level, 48 h; actives raise or lower the signal
Outline: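 Expression of ABCB1 was quantified by qRT-PCR against three housekeeping genes after human HepaRG cultures received test chemicals for 48 hours. Concentrations spanned eight half-log steps topping at 100 uM in 0.5% DMSO; gain or loss of signal was fitted relative to vehicle.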

[12] = read-out: growth arrest and DNA damage 45 (GADD45B), GADD45B (gene 4616); test: LTEA_HepaRG_GADD45B: Life Technologies and Expression Analysis (LTEA) Assay for growth arrest and DNA damage 45 (GADD45B) using HepaRG (AID 2283461); details: mRNA level, 48 h; actives raise or lower the signal
Outline: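 Transcript level quantified by Fluidigm TaqMan qRT-PCR with three housekeeping genes for normalization, analyzed for up- or down-regulation against 0.5% DMSO. HepaRG cultures dosed 48 h at eight half-log concentrations up to 100 uM, duplicates.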

[13] = read-out: ABC Transporter (ABCC3), ABCC3 (gene 8714); test: LTEA_HepaRG_ABCC3: Life Technologies and Expression Analysis (LTEA) Assay for ABC Transporter (ABCC3) using HepaRG (AID 2283462); details: mRNA level, 48 h; actives raise or lower the signal
Outline: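 Transcript level by TaqMan qRT-PCR, normalised to three housekeeping genes, fitted in both directions relative to vehicle. Chemicals tested in duplicate at eight half-log concentrations up to 100 uM for 48 h on HepaRG cells (0.5% DMSO).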

[14] = read-out: ABC Transporter (ABCB11), ABCB11 (gene 8647); test: LTEA_HepaRG_ABCB11: Life Technologies and Expression Analysis (LTEA) Assay for ABC Transporter (ABCB11) using HepaRG (AID 2283463); details: mRNA level, 48 h; actives raise or lower the signal
Outline: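 ABCB11 transcript levels are read by Fluidigm TaqMan qRT-PCR after 48 h chemical treatment of human HepaRG cells. Concentrations span 100 uM downward in half-log steps with 0.5% DMSO; gain or loss is fitted against DMSO controls.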

[15] = read-out: Broad substrate specificity ATP-binding cassette transporter ABCG2 (Homo sapiens) (UniProt Q9UNQ0); test: LTEA_HepaRG_ABCG2: Life Technologies and Expression Analysis (LTEA) Assay for ABC Transporter (ABCG2) using HepaRG (AID 2283465); details: mRNA level, 48 h; actives raise or lower the signal
Outline: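 Read-out is ABCG2 mRNA induction or loss quantified by qRT-PCR after 48 h chemical treatment of human HepaRG cells, normalized to three housekeeping genes. Concentrations reached 100 uM top in half-log steps; fitting was bidirectional against 0.5% DMSO.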

[16] = read-out: ATP-citrate lyase (ACLY), ACLY (gene 47); test: LTEA_HepaRG_ACLY: Life Technologies and Expression Analysis (LTEA) Assay for ATP-citrate lyase (ACLY) using HepaRG (AID 2283466); details: mRNA level, 48 h; actives raise or lower the signal
Outline: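 HepaRG, 48 h exposure, 8-pt half-log dilutions (top 100 uM), 0.5% DMSO. Readout: ACLY mRNA, TaqMan qRT-PCR, housekeeping-normalized (ACTB/GAPDH/POLR2A). Bidirectional curve fit vs DMSO.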

[17] = read-out: catalase (CAT), CAT (gene 847); test: LTEA_HepaRG_CAT: Life Technologies and Expression Analysis (LTEA) Assay for catalase (CAT) using HepaRG (AID 2283452); details: mRNA level, 48 h; actives raise or lower the signal
Outline: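 Expression of CAT was quantified by TaqMan qRT-PCR with ACTB/GAPDH/POLR2A normalization after 48 h chemical exposure of HepaRG. Eight-point half-log series, top 100 uM, in 0.5% DMSO; gain or loss fitted against vehicle.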

[18] = CEETOX_H295R_TESTO: CeeTox H295R High-throughput Steroidogenesis Assay for Testosterone (TESTO) (AID 2283457); details: actives raise or lower the signal
Outline: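 Testosterone secreted into the medium over 48 h by H295R cells (maximum passage 10) was quantified by LC-MS/MS after MTBE extraction. Fitted in both directions against DMSO, with concentrations diluted until MTT viability was ≥70%.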

[19] = read-out: Peroxisomal acyl-coenzyme A oxidase 1 (ACOX1) gene, ACOX1 (gene 51); test: LTEA_HepaRG_ACOX1: Life Technologies and Expression Analysis (LTEA) Assay for Peroxisomal acyl-coenzyme A oxidase 1 (ACOX1) gene using HepaRG (AID 2283467); details: mRNA level, 48 h; actives raise or lower the signal
Outline: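 Measured by qRT-PCR against three housekeeping genes: ACOX1 transcript change in human HepaRG cells after 48 h dosing. Concentrations ran up to 100 uM in half-log steps. Curves were fitted bidirectionally relative to 0.5% DMSO.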

Measured: AC50

Sequence of Broad substrate specificity ATP-binding cassette transporter ABCG2 (Homo sapiens) (Q9UNQ0 whole entry, looked up): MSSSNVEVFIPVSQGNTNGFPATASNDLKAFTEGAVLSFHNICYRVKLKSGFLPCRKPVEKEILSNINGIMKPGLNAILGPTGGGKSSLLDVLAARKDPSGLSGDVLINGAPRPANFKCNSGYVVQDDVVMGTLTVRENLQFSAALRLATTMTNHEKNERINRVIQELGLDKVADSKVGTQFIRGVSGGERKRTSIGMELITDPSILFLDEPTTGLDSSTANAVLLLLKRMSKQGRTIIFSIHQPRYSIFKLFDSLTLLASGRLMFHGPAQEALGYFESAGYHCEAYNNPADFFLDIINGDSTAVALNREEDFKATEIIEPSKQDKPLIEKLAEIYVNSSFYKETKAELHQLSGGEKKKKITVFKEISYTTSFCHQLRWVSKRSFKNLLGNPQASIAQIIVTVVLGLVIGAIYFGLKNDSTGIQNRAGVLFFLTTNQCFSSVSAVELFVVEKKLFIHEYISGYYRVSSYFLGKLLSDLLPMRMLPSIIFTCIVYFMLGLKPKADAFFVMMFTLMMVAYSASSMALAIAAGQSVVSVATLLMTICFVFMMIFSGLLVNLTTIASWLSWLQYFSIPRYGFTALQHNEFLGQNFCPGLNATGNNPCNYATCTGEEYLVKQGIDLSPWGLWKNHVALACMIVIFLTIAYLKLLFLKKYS
Sequence of Fatty acid synthase (Homo sapiens) (P49327 whole entry, looked up): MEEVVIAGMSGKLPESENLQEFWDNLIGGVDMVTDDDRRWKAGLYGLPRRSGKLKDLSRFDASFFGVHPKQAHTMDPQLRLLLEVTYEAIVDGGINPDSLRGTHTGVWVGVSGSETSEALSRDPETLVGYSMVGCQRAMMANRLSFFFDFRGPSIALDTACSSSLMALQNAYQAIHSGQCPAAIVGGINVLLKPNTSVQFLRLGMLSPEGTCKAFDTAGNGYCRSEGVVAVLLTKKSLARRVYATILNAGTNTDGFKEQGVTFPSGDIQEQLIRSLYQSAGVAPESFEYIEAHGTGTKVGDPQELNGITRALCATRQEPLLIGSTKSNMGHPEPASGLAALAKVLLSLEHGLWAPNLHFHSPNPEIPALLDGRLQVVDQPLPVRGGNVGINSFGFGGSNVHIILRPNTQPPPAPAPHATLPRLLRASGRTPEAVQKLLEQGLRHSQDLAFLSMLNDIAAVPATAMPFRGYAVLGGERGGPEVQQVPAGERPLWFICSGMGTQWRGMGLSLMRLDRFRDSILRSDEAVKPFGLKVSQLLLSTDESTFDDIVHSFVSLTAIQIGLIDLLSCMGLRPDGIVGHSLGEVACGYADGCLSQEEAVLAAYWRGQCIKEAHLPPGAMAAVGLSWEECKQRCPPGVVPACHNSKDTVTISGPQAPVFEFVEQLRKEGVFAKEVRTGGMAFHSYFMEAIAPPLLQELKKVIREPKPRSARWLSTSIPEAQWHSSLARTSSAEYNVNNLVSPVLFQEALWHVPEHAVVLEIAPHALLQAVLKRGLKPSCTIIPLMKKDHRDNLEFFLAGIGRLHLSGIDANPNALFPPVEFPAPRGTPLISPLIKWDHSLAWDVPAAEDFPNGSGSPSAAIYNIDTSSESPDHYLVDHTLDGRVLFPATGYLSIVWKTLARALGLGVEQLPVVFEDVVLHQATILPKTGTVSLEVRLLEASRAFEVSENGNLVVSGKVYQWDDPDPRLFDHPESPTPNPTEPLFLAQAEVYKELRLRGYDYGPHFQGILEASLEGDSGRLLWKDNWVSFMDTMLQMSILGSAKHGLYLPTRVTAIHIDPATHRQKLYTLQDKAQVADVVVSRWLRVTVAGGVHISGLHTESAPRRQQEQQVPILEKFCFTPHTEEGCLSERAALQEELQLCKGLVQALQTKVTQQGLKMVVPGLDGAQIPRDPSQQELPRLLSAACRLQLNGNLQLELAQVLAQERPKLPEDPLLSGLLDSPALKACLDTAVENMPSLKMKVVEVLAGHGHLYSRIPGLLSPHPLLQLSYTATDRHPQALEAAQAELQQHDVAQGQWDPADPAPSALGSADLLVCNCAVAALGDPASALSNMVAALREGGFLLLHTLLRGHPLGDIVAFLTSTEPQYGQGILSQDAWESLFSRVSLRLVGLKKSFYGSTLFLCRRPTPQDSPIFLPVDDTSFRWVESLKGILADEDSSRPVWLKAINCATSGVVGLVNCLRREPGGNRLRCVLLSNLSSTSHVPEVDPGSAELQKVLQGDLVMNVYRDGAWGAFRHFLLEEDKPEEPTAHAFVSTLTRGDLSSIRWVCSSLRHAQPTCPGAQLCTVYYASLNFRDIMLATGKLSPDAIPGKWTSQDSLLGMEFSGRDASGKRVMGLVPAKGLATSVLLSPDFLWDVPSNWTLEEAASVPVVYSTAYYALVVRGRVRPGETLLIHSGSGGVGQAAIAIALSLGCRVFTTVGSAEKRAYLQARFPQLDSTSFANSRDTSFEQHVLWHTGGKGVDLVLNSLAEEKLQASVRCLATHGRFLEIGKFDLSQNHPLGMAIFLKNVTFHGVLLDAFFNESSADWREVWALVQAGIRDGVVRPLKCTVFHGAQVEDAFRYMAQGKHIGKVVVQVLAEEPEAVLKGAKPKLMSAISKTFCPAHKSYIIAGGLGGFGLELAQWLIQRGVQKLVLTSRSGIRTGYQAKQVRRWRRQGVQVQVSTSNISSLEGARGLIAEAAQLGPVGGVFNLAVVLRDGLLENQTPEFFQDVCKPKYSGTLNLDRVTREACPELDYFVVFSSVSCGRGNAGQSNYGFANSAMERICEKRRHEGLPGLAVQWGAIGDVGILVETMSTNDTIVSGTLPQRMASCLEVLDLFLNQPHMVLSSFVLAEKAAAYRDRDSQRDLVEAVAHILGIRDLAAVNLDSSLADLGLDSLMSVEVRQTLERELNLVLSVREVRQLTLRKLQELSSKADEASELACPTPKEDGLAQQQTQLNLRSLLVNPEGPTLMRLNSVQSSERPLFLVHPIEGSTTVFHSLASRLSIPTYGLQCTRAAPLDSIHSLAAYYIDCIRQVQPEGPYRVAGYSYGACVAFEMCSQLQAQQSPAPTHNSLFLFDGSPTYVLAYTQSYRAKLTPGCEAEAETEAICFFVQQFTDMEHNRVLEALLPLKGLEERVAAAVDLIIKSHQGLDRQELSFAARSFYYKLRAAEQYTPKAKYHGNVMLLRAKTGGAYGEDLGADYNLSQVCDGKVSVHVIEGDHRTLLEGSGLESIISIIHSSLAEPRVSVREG

C#C[C@]1(O)CC[C@H]2[C@@H]3CCC4=CC(=O)CC[C@@H]4[C@H]3CC[C@@]21C
active: [1] 50 µM | [11] 9.92 µM | [14] 0.24 µM | [15] 15.4 µM
not listed: [17] | [18] | [19]
inactive: all other assays above

Cc1cc(CCN2CCN(c3nsc4ccccc34)CC2)cc2c1NC(=O)CC2(C)C
active: [1] 50 µM | [3] 76.7 µM | [17] 73.4 µM | [5] 77.8 µM | [6] 7.65 µM | [11] 79.8 µM | [14] 74.7 µM | [15] 32 µM
not listed: [2] | [18] | [19]
inactive: all other assays above

O=C(O)c1ccccc1C(c1ccc(O)cc1)c1ccc(O)cc1
not listed: [2] | [19]
inactive: all other assays above

c1ccc2c(c1)Cc1ccccc1-2
active: [6] 50 µM
not listed: [18] | [19]
inactive: all other assays above

CCOC(=O)CC(O)(CC(=O)OCC)C(=O)OCC
not listed: [18]
inactive: all other assays above

CCCCC(CC)COC(=O)CCCCC(=O)OCc1ccccc1 (stereo not drawn)
active: [6] 50 µM
not listed: [18]
inactive: all other assays above

CC(C)(C)c1cccc(C(C)(C)C)c1O
not listed: [2] | [18] | [19]
inactive: all other assays above
